High-throughput results: PubChem BioAssay, Broad Institute
Most compounds without a hit are left out; they make up all but 4% or so of the library.
DENV2 CPE rescue – inhibitors of DENV2 cytopathic effect, primary screen, cell-based, plate reader, single concentration; CPE inhibition, % at 9.99 µM; 350,000 tested, 1.7% active; DENV2-infected cells, cytopathic effect rescue; in the data active means CPE inhibition above about 20%, passing the limit was not always enough; inconclusive means no clear call, values can overlap the other calls; tested in BHK-21 cells;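 further: 0% = median of neutral control wells and 100% = median of positive control wells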
RAD52 inh – RAD52 DNA annealing inhibitors, primary screen, biochemical, FRET, single point, set 2 | DNA repair protein RAD52 homolog (Homo sapiens), P43351 | inhibition, % at 18.7 µM | recombinant RAD52 DNA annealing, FRET fluorescence | 360,000 tested, 0.46% active;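 active means every replicate showing at least 50% inhibition; inconclusive means mean inhibition at least 50% but not in every replicate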
AF4-AF9 inh – inhibitors of AF4 peptide binding to AF9, primary screen, biochemical, AlphaScreen, biotin-AF4 peptide, FLAG-AF9, single point; inhibition, % at 10 µM; Protein AF-9 (Homo sapiens), P42568; 350,000 tested, 0.47% active;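 active means every replicate reaching a set inhibition limit, whatever the replicate mean, cut at about 25% in these data; inconclusive means mean inhibition reaches that limit but some replicates miss it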;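 further: 0% = plate neutral control median and 100% = total signal loss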
Target sequence (P42568 whole entry, looked up): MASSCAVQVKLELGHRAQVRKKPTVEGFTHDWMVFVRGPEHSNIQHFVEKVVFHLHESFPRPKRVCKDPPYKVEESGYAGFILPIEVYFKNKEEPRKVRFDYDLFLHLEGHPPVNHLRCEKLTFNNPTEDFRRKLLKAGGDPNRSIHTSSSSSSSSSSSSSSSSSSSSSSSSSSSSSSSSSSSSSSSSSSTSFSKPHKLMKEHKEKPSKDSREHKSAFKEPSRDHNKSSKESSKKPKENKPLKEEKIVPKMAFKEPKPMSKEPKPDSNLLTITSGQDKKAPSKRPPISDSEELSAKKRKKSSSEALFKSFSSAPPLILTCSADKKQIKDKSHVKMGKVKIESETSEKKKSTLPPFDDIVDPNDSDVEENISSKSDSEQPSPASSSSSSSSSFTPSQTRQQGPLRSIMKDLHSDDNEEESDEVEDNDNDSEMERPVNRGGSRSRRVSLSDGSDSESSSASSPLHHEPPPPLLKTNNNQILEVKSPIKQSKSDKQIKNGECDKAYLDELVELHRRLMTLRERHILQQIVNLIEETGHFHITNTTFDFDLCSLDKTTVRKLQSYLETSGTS
FGF22 binding – binders of human FGF22 protein, primary screen, FGF22 synaptogenesis inhibitor project, biophysical, thermal shift, single point; Fibroblast growth factor 22 (Homo sapiens), Q9HCT0; recombinant FGF22 thermal shift, SYPRO orange fluorescence; percent of sucrose octasulfate shift, DMSO zero; activity (Tm shift, normalised), % at 9.99 µM; 340,000 tested, 1.5% active; AID 651658, 2012;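 active means mean Tm shift, scaled 0 neutral to 100 positive control, at about 1.3% or above, every replicate too, limit read from the data; inconclusive means no clear call, values can overlap the other calls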
ERAP1 HTS inh – human ERAP1 aminopeptidase inhibitors, primary screen, biochemical, single point, plate reader; Endoplasmic reticulum aminopeptidase 1 (Homo sapiens), Q9NZ08; recombinant ERAP1, Leu-AMC fluorescence, 60 min; inhibition, % at 10.7 µM; 340,000 tested, 0.15% active; AID 652197, 2013;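 active means mean replicate inhibition of at least 30%, or all replicates individually reaching that 30% level; inactive means mean below 30% and not every replicate reaching it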;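 further: 0% = neutral control wells and 100% = L-leucinethiol positive control wells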
DNA binder FP – DNA-binding compounds via dye displacement, dose response, artefact control for RAD52 inhibitor project, biochemical, fluorescence polarization, cherry-pick. shares compounds with RAD52 inh. Salmon sperm DNA/acridine orange FP displacement. AC50, µM. 1,000 tested, 8% active;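 active means fitted half-maximal concentration for signal loss at or below twice the highest dose tested, in every separate run, actives reach about 64 µM in these data; inconclusive means runs disagree, or flat partial signal loss, or poor fit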
* hit, by the source's call; i = inactive; ? = inconclusive; . = no result given.

SMILES	DENV2 CPE rescue	RAD52 inh	AF4-AF9 inh	FGF22 binding	ERAP1 HTS inh	DNA binder FP
NC(COCc1ccccc1)c1csc(Nc2ccc(C(=O)c3ccccc3)cc2)n1 (stereo not drawn)	-2.8	58.1*	2.2	-0.4	4.6	i
COc1ccccc1NC(=O)/C(=C\c1cccs1)NC(=O)c1ccco1	-2.3	-2.5	8.6	-0.1	.	.
CN1CCN(c2ccc(Cl)cc2NC(=O)CCN2C(=O)c3ccccc3C2=O)CC1	-3.3	82.6*	24.3	0.0	-0.8	i
COc1ccc(CC(=O)OCC(=O)Nc2ccc(Cl)c(S(=O)(=O)N(C)C)c2)cc1	.	-20.6	0.2	42.2	-0.8	.
CN(C)CCCNC(=S)NCC(c1ccc(Cl)cc1Cl)c1c[nH]c2ccccc12 (stereo not drawn)	-4.0	56.3*	35.3*	0.3	-1.9	i
COC(=O)C1=C(C)N(Cc2cccc(C(F)(F)F)c2)C(=NCc2cccc(C(F)(F)F)c2)NC1c1ccc(Cl)cc1 (stereo not drawn)	?	67.3*	.	-0.2	2.1	i
COc1ccc2c3c([nH]c2c1)C(C)N(CCC(=O)NN)CC3 (stereo not drawn)	-0.9	79.3*	10.0	0.0	-1.2	i
Oc1ccccc1/C=N/[n+]1ccccc1	8.0	58.2*	5.5	0.1	97.2*	i
COCC(=O)N1CC2(CCN(C(C)=O)CC2)c2c([nH]c3cc(OC)ccc23)[C@H]1CO	6.5	-13.0	-2.3	-0.1	0.1	.
COCC#Cc1ccc([C@@H]2[C@@H](CO)N3C(=O)CN(C(=O)Nc4ccc(F)cc4)C[C@H]23)cc1	11.4	-24.9	-3.4	.	1.9	.
C[C@H](NC(=O)C[C@@H]1CC[C@H](NC(=O)Cc2ccccn2)[C@H](CO)O1)c1ccccc1	?	13.3	-1.0	-0.3	0.8	.
NC[C@H](O)c1ccc(O)c(O)c1	1.0	69.8*	-1.7	-0.4	2.9	i
C[C@@H]1CN([C@H](C)CO)S(=O)(=O)c2ccc(C#C[C@@H](C)O)cc2O[C@@H]1CN(C)C(=O)C1CC1	-5.9	17.1	-7.6	-0.4	0.3	.
CC(=O)N[C@H]1CC[C@@H](CCNC(=O)C2CCCCC2)O[C@H]1CO	6.8	-13.3	-2.0	.	-7.7	.
O=C(CN1CCCCC1)Nc1ccc(N2CCCCCC2)cc1	2.6	61.7*	31.0*	-0.3	.	i
O=C(C[C@H]1C[C@H]2c3cc(NC(=O)c4cccnc4)ccc3O[C@H]2[C@@H](CO)O1)NCCN1CCCCC1	2.9	17.6	-13.7	-0.1	1.3	.
O=C(C[C@@H]1C[C@@H]2c3cc(NC(=O)C4CCOCC4)ccc3O[C@@H]2[C@@H](CO)O1)NCc1ccccc1F	-2.3	12.9	3.6	0.1	3.1	.
CN1Cc2c(N3CCOCC3)nc3sc(C(=O)c4ccccc4)c(N)c3c2CC1(C)C	12.2	59.8*	.	0.3	4.6	i
c1ccn(CCc2ccncc2)c1	0.3	-19.1	-0.4	.	-6.2	.
C[C@H](CO)N1C[C@H](C)[C@@H](CN(C)Cc2ccc(Cl)c(Cl)c2)Oc2c(NC(=O)c3nc4ccccc4s3)cccc2C1=O	-10.3	8.7	3.0	-0.1	0.8	.
Cc1ccc(SCCc2cc[n+](CC(=O)c3ccccc3)cc2)cc1	-7.8	53.9*	10.4	0.1	6.4	i
C[C@@H]1CCCCO[C@@H](CN(C)C(=O)Nc2ccc3c(c2)OCO3)[C@@H](C)CN([C@@H](C)CO)C(=O)c2cc(NC(=O)NC3CCCCC3)ccc2O1	13.1	28.6	2.9	-0.4	1.8	.
c1ccc(CCN2CCN=C2Nc2ccccc2)cc1	8.8	-3.3	-7.7	0.1	1.9	.
CCS(=O)(=O)Nc1ccc2c(c1)C(=O)N(C)[C@H]1CC[C@H](CC(=O)Nc3ccc(Cl)cc3)O[C@@H]1CO2	2.4	7.4	0.1	-0.1	2.4	.
CC(C)NC(=O)N[C@@H]1C[C@@H]2O[C@H](CO)CC[C@@H]2O[C@@H]1CCc1ccc(-c2ccc(F)cc2)cc1	-3.0	0.0	-3.5	.	1.7	.
SMILES	DENV2 CPE rescue	RAD52 inh	AF4-AF9 inh	FGF22 binding	ERAP1 HTS inh	DNA binder FP
CC(=O)c1cccc(Nc2cc(C)nc3c(C)cccc23)c1	0.4	50.3*	0.0	0.1	-3.5	i
CCOc1cc(/C=C/c2cccc[n+]2C)ccc1O	1.7	72.2*	-14.0	0.0	1.3	i
CC(CC(=O)c1ccc(F)cc1)N1CCN(c2ccccc2)CC1 (stereo not drawn)	5.2	79.7*	23.6	-0.3	1.7	i
C#CCOCCOCCOCCNc1nc(N2CCN(C(=O)[C@H](CCCCN)n3cc(CN)nn3)CC2)nc(N2CCN(C(=O)[C@H](CCCCN)n3cc([C@@H](N)[C@H](C)CC)nn3)CC2)n1	16.1	72.1*	64.2*	-0.2	-4.1	37.2µM*
COc1ccc(-c2cc(CNc3nc(NCc4ccccc4OC)nc4ccsc34)on2)cc1	-5.1	61.4*	1.5	-0.2	13.4	i
COc1cc2ccccc2cc1C(=O)N(CCN(C)C)c1nc2c(OC)ccc(OC)c2s1	-2.6	94.3*	50.1*	0.0	-5.9	i
CN(C1CCCCC1)S(=O)(=O)c1ccc(C(=O)Nc2sc3c(c2C(N)=O)CC(C)(C)NC3(C)C)cc1	0.3	77.8*	-2.5	-0.1	-4.4	i
COCC(=O)N(C)C[C@@H]1Oc2ncc(C#C[C@@H](C)O)cc2C(=O)N([C@H](C)CO)C[C@@H]1C	4.3	-10.2	-2.4	0.0	-2.4	.
C[C@H]1CN([C@@H](C)CO)C(=O)c2cc(NS(=O)(=O)c3cn(C)cn3)ccc2O[C@@H]1CN(C)Cc1ccc(-c2ccccc2)cc1	-3.8	7.2	-8.2	-0.3	-0.2	.
C#CCOCCOCCOCCNc1nc(N2CCN(C(=O)[C@H]([C@@H](C)CC)n3cc(CCCCN)nn3)CC2)nc(N2CCN(C(=O)[C@H](CCCCN)n3cc(CCCC)nn3)CC2)n1	-6.6	54.3*	12.9	0.1	-7.4	i
CC1=Nc2cc(C(=O)NCCCN3CCN(C)CC3)ccc2Sc2ccc(C)cc21	-0.5	77.3*	27.0*	-0.2	2.5	i
CCOC(=O)c1c(NC(=O)c2ccccc2N(C)S(=O)(=O)c2ccccc2)sc2c1CCCC2	5.1	-1.3	1.2	0.2	10.1	.
CC(=O)N1[C@H](C(=O)NCc2ccc(F)cc2)[C@@H](CO)[C@@H]2Cn3c(cccc3=O)[C@@H]21	-8.7	-8.1	-0.7	0.0	0.2	.
CCN(CC)CCN1CCn2c3c(c4cc(C)ccc42)CCCC31 (stereo not drawn)	-9.6	62.7*	27.5*	43.5*	-3.5	i
O=C(/C=C/c1cccs1)N1CCCC1	2.0	9.5	-1.3	0.0	-4.2	.
